Reference: PubChem BioAssay (NCI)
The panel holds about 79,000 compounds, 15% with a hit somewhere; the sample as a whole holds those more often. A number with no mark means an inactive call. The source made the active and inactive calls. Cut-off read from the data, not from the text of the source: active = growth inhibition above about 70%; inactive = the rest. *1 amine or outer side, *2 acyl side, *3 side chain or, on linkers, in order; H or OH if unused. Where a SMILES comes first, the peptide text is derived from it. Bridges are numbered along the chain shown (N, C = ends). Roman numbers before positions name the chains, in order. [ ]: non-standard residue; d: D form. Actinocin(9to1) = Cc1c2oc3c(C)ccc(C(=O)[*:1])c3nc-2c(C(=O)[*:2])c(N)c1=O; X13 = O=C1CC(C(=O)[*:2])N([*:1])C1; NMeV = CN[CH](C(=O)O)C(C)C; Sar = CNCC(=O)O

Assays:
[1] = NCI Yeast Anticancer Drug Screen. Data for the rad50 strain (AID 155);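 note: 0% = growth of vehicle-only cultures of the same strain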; details: S. cerevisiae rad50 strain growth inhibition; at 50.0 µM; hits give high values
Outline: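 Relative growth inhibition (compound vs vehicle) was measured in yeast with a defined repair-gene alteration.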

[2] = NCI Yeast Anticancer Drug Screen. Data for the mec2-1 strain (AID 157); details: S. cerevisiae mec2-1 strain, at 50.0 µM, hits give high values
Outline: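 Each compound was tested on mec2-1 yeast, a strain altered in DNA damage repair or cell cycle control. Growth inhibition is reported relative to vehicle.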

[3] = NCI Yeast Anticancer Drug Screen. Data for the sgs1 mgt1 strain (AID 161);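 note: 0% = growth of cultures given vehicle only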; details: S. cerevisiae sgs1 mgt1 strain, at 50.0 µM, hits give high values
Outline: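 Test agents were incubated with a DNA-repair-mutant yeast strain. Growth was then read and compared against vehicle-treated controls.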

[4] = NCI Yeast Anticancer Drug Screen. Data for the cln2 rad14 strain (AID 165);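 note: 0% = growth equal to vehicle treated cultures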; details: S. cerevisiae cln2 rad14 strain, at 50.0 µM, hits give high values
Outline: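 Test compounds were added to cln2 rad14 yeast cultures; inhibition of growth was then determined by comparison with vehicle treatment.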

[5] = NCI Yeast Anticancer Drug Screen. Data for the bub3 strain (AID 167); details: S. cerevisiae bub3 mutant strain, at 50.0 µM, hits give high values
Outline: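 Screening used yeast with an engineered genetic alteration affecting cell cycle control. Compound-exposed cultures were compared with vehicle cultures, and reduced growth was taken as inhibition.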

[6] = NCI Yeast Anticancer Drug Screen. Data for the mlh1 rad18 strain (AID 175); details: S. cerevisiae mlh1 rad18 strain growth inhibition; at 50.0 µM; hits give high values
Outline: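 Inhibition values reflect reduced growth of mutant yeast versus vehicle-treated controls following compound exposure; the mutations affect DNA damage repair.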

| Compound | growth inhibition [1] | growth inhibition [2] | growth inhibition [3] | growth inhibition [4] | growth inhibition [5] | growth inhibition [6] |
| --- | --- | --- | --- | --- | --- | --- |
| CC(C)C(CC1CCCCC1)C(C)O (stereo unspecified) | -7.65% | -0.45% | -14.6% | -14.4% | -9.35% | -17.6% |
| CC(=O)CC(=O)OC1CC(C)CCC1C(C)C (stereo unspecified) | 12.2% | -24.4% | -6.25% | 15.3% | -26.1% | 23.1% |
| N=C(N)C1CC1 | -6.75% | -9.5% | -8.9% | 12.8% | 2.4% | -13.2% |
| COC(=O)CCC(=O)Nc1cc(Cl)c(Cl)cc1Cl | -14.1% | 8.15% | 6.55% | 1.15% | 9.3% | -7.4% |
| O=C(Nc1cc(C(F)(F)F)ccc1Cl)C(=O)C(C(=O)c1ccc2ccccc2c1)C1OC(=O)c2ccccc21 (stereo unspecified) | 35% | 24.4% | 19.6% | 20.3% | 30.9% | 55.5% |
| C#CC[N+](C)(CC#C)CC#C | 9.85% | 7.8% | 13% | 11.9% | 9.7% | 9.2% |
| CCCCCCC(=O)/C=C/c1cc(Cl)cc(Cl)c1OCOC | 35% | 26.1% | 25.1% | -4.4% | 18.4% | 5.6% |
| COCCc1c2ccccc2cc2ccccc12 | 24.9% | 3.2% | 10.4% | 7.65% | -22.1% | 17.8% |
| CC1=CC(C)(C)NC(=S)N1c1ccccc1O | -0.95% | 25.6% | 15.3% | -16.4% | 41.8% | 41% |
| COC(=O)Nc1cn2cc(C(=O)c3cccs3)ccc2n1 | -2.5% | -21.5% | -9.95% | -10.5% | -42% | -53.2% |
| CC(=O)Nc1ccc2nc(N)sc2c1 | 13% | 5.55% | -16.1% | -3.65% | 3.8% | 6.6% |
| Cc1nc2nc(N)nnc2c(=O)[nH]1 | -7.25% | 3.2% | -18.8% | -13.8% | -1.75% | -0.1% |
| C=C(S(=O)(=O)CC)S(=O)(=O)CC | 28.9% | -7.75% | -3.8% | -53% | -6.5% | 4.4% |
| COC(=O)c1nc(N)nc(C(=O)OC)c1C(=O)c1ccc2ccccc2c1 | -4.75% | -13% | 10.8% | -2.8% | 3.9% | 9.4% |
| COC(=O)n1c(CBr)c(Br)c2ccccc21 | 26.3% | -2.15% | -3.65% | -3.8% | 4.9% | 1.5% |
| COc1nc(C(=O)NNC(=O)c2nc(OC)c3ccccc3c2-c2ccccc2)c(-c2ccccc2)c2ccccc12 | -6.9% | -5.8% | -19.2% | -8.7% | -17% | 1.3% |
| CC(C)(C)CC(C)(C)NS(=O)(=O)NC(C)(C)CC(C)(C)C | 1.1% | -31.1% | -9.15% | -57.3% | 1.45% | 0.7% |
| COC(=O)c1n[nH]n(Cc2cccs2)c1=O (tested in a mixture with another compound) | 14.8% | 13.9% | 16.1% | -0.85% | 10.6% | 26.2% |
| CCOC(=O)/C(=N/Nc1ccc(C)cc1)N1C(=S)C=C(C)NN(C)C1=S | -34.3% | 4% | -31.1% | -13.3% | -19.7% | -30.9% |
| C#CCOC(=O)c1ccc(OC(C)=O)cc1 | -3.45% | 1.45% | 10.1% | 3.45% | 14.2% | -1.65% |
| OCC(O)C(O)C(O)C(O)/C=N\Nc1ccccc1 (stereo unspecified) | 43.3% | 67% | 62.8% | 34.1% | 81% (active) | 89.1% (active) |

| Compound | growth inhibition [1] | growth inhibition [2] | growth inhibition [3] | growth inhibition [4] | growth inhibition [5] | growth inhibition [6] |
| --- | --- | --- | --- | --- | --- | --- |
| O=S(=O)(O)SCC1=NCCCCN1 | -2.95% | -5.7% | -6.35% | -9.4% | -14.4% | 0.05% |
| Cc1c2oc3c(C)ccc(C(=O)NC4C(=O)NC(C(C)C)C(=O)N5CC(=O)CC5C(=O)N(C)CC(=O)N(C)C(C(C)C)C(=O)OC4C)c3nc-2c(C(=O)NC2C(=O)NC(C(C)C)C(=O)N3CC(=O)CC3C(=O)N(C)CC(=O)N(C)C(C(C)C)C(=O)OC2C)c(N)c1=O (stereo unspecified) (I: TV[X13][Sar][NMeV] / II: TV[X13][Sar][NMeV]; ester I:1-I:C, II:1-II:C; linker I:N-II:N via Actinocin(9to1); configuration not given here) | -22.6% | -1.65% | -3.1% | 52.4% | -3.25% | -42.8% |
| COc1cc2c(cc1O)[C@@H]1Cc3c(cc(OC)c(OC)c3Oc3cc4c(cc3OC)CCN(C)[C@@H]4Cc3ccc(O)cc3)[C@H](C2)N1C | 14.9% | 8.75% | 0.15% | 12.1% | -10.4% | -56% |
| Cc1ccc(NC(=O)C2C(=O)N(c3ccc(C)cc3)C(=O)/C2=N\NC(N)=S)cc1 (stereo unspecified) | -29.7% | -25.1% | -38% | -10.4% | -10% | -26.8% |
| CCN(CC)c1nc(NNS(=O)(=O)c2ccccc2)nc(N(CC)CC)n1 | -3.6% | -5.2% | 4.3% | -13.1% | -4.3% | 11% |
| Cc1ccsc1/C=N/Nc1nc2ccccc2s1 | 1.7% | -1.5% | 13.7% | 9.2% | -2.15% | 11.3% |
| CN1CCN(C(=S)N(C(=O)c2ccco2)c2ccccc2)CC1 | -57.8% | -44.3% | -22.6% | -2.4% | -0.1% | -37.9% |
| Cc1cc(CN2CCCCC2)c(O)c(CN2CCCCC2)c1 | -4.3% | -18.9% | -13.4% | -0.2% | -29.4% | -7.05% |
| N#[N+]c1ccc2c(c1)C(=O)c1ccccc1-2 | 3.2% | 0.05% | -0.6% | -46.2% | 8.6% | -6.65% |
| O=C(OCc1c(-c2ccccc2)nn(-c2ccccc2)c1COC(=O)Oc1ccccc1)Oc1ccccc1 | -2.8% | -14.6% | -11.8% | 17.8% | -11.2% | 10.2% |
| CCOC(=O)C(OCC1CC=CCC1)Sc1ccccc1 (stereo unspecified) | 10.6% | -24.6% | -4.95% | -19.3% | -9.7% | -13.9% |
| CC(=O)C1C(=O)C(=O)N(c2ccc([N+](=O)[O-])cc2Cl)C1=O (stereo unspecified) | -45.9% | -35.8% | 2.95% | 2.95% | -3.55% | -33.2% |
| CC(C)(O)c1c(F)c(F)c(F)c(F)c1F | 17.2% | -13.7% | 5.1% | 17.6% | 27.8% | 7.15% |
| CC1=C(C)OCC1 | 8.9% | 4% | 9.25% | 7.85% | 4.2% | 5.5% |
| O=C1CSC(c2ccc(F)cc2)N1c1nncs1 (stereo unspecified) | 5.2% | 3.65% | 9.7% | 3.6% | 31.6% | 7.45% |
| CN(C)c1ccc(/C=C(\C#N)c2ccc(Cl)cc2Cl)cc1 | -15.8% | -14.7% | -0.35% | -25.6% | 7% | 0.95% |
| O=C1C2C(C(=O)N1c1ccccc1)C1(Br)c3ccccc3C2(Br)C2C(=O)N(c3ccccc3)C(=O)C21 (stereo unspecified) | -9.6% | 6.3% | -3.35% | -13.4% | -4.55% | -2.55% |
| O=C(N/N=C\c1ccc2c(c1)OCO2)c1ccc2c(c1)OCO2 | 0.7% | 0.05% | 1.85% | -15.2% | 5.05% | 0.55% |
| Cc1cn(C2OC3COC2C3O)c(=O)[nH]c1=O (stereo unspecified) | -20.8% | 0.55% | 10.7% | 27.2% | -6% | -4.75% |
| CCOc1cc2c(cc1O)C(O)C[C@@H]1[C@@H]2CC[C@]2(C)[C@@H](O)CC[C@@H]12 (stereo partly specified) | 14.8% | -7.9% | 22.7% | 11.9% | 24.2% | 25.1% |
